This note sets out measurements from PubChem BioAssay.

Assay [1] concerns Plasmodium falciparum Sir2 (PF13_0152, Sir2A). The assay is described as follows: pfSir2 binders on small-molecule microarrays, primary screen, biochemical, small-molecule microarray, 635 nm fluorescence (AID 1098).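 Further: score merges spot fluorescence intensity with its signal-to-noise ratio.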 Particulars: small-molecule microarray binding, fluorescence 635 nm; higher = more signal.
A short description of assay [2]: small-molecule microarray binders of probe aDKK1, primary screen, biochemical, biotinylated probe, 635/667 nm fluorescence (AID 1099).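 Further: score merges 667nm spot fluorescence with signal to noise across triplicate slides.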 The settings on record: higher = more signal.
The nature of assay [3]: small-molecule microarray binders of probe aCHRDL2, primary screen, biochemical, biotinylated probe, 635/667 nm fluorescence (AID 1100). The settings on record: higher = more signal.
Assay [4] in a line: splicing luciferase reporter signal modulators, primary screen, spliceosome inhibition project, cell-based, HEK293, splice +/- reporter (AID 1101).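 Further: HEK293 cells carrying a splicing-competent luciferase reporter gene; test concentration not given here.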 Particulars: luminescence, 24 h, higher = more signal, called active from +8 up or from −8 down.
Assay [5] addresses Fibroblast growth factor 10 (Homo sapiens) (UniProt O15520). As to the kind of experiment: FGF10 binders on small-molecule microarrays, primary screen, biochemical, small-molecule microarray, 635 nm fluorescence (AID 1102). Particulars: FGF10 binding, fluorescence 635 nm, higher = more signal.
Assay [6] relates to glycogen synthase kinase-3 (GSK3A per assay name; protocol says GSK3B). The assay is described as follows: GSK3 binders on small-molecule microarrays, primary screen, biochemical, small-molecule microarray, 635 nm fluorescence, GSK3A (AID 1103). Further: the record names both GSK3A and GSK3B. The settings on record: small-molecule microarray binding, fluorescence 635 nm; higher = more signal.
The target in assay [7] is Epidermal growth factor receptor (Homo sapiens) (UniProt P00533). As to the kind of experiment: EGFR binders on small-molecule microarrays, primary screen, biochemical, small-molecule microarray, 635 nm fluorescence (AID 1104).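 Further: score merges 667 nm emission intensity with spot signal to noise over triplicate slides.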 The settings on record: EGFR binding, higher = more signal.
Assay [8] deals with Follistatin-related protein 3 (Homo sapiens) (UniProt O95633). The assay is described as follows: FSTL3 binders on small-molecule microarrays, primary screen, biochemical, small-molecule microarray, 635 nm fluorescence (AID 1105).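 Further: score merges emission near 667 nm and signal to noise per printed spot across three slides.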 The settings on record: FSTL3 binding, higher = more signal.
The target in assay [9] is Dickkopf-related protein 1 (Homo sapiens) (UniProt O94907). The assay is described as follows: DKK1 binders on small-molecule microarrays, primary screen, biochemical, small-molecule microarray, 635 nm fluorescence scan (AID 1106).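 Further: score merges emission near 667 nm with signal to noise over three replicate slides.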 Particulars: DKK1 binding, higher = more signal.
The subject of assay [10] is Inhibin beta A chain (activin A). As to the kind of experiment: INHBA (activin A) binders on microarrays, primary screen, biochemical, small-molecule microarray, 635 nm fluorescence scan (AID 1107).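 Further: mouse activin A protein probed at 4.33 µg/mL on printed slides; score merges bound-protein fluorescence near 667 nm with spot signal-to-noise.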 The settings on record: small-molecule microarray binding, higher = more signal.
Assay [11] relates to Human papillomavirus type 1a protein E7 (residues 44-93). The assay is described as follows: HPV1a E7 fragment binders on microarrays, primary screen, biochemical, small-molecule microarray, residues 44-93, 635 nm fluorescence (AID 1108).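 Further: E7 fragment applied at 1 µg/mL in TBST for 1 h at 4 C; score combines spot fluorescence with its signal to noise ratio.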 The settings on record: small-molecule microarray binding, fluorescence 635 nm; higher = more signal.
The nature of assay [12]: modulators of HCV replicon luciferase signal, primary screen, HCV replication inhibitor project, Huh7 cells, luciferase reporter (AID 1109).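 Further: huh7 hepatoma cells harbouring a luciferase neomycin HCV replicon reporter; luciferase luminescence as measure of HCV replicon replication; test concentration not given here.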 Particulars: 48 h, higher = more signal.
Assay [13] deals with Left-right determination factor 2 (Homo sapiens) (UniProt O00292). The assay is described as follows: LEFTY2 binders on small-molecule microarrays, primary screen, biochemical, small-molecule microarray, 635 nm fluorescence scan (AID 1110). Particulars: LEFTY2 binding, higher = more signal.
Assay [14] concerns the target Calmodulin-1 (Homo sapiens) (UniProt P0DP23). The assay is described as follows: CALM1 binders on microarrays, EGTA buffer, profiling panel, biochemical, small-molecule microarray, Cy5-labelled CALM1 (AID 1111).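 Further: labelled calmodulin applied in Tris saline Tween buffer holding calcium plus EGTA and DTT.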 The settings on record: Cy5-CALM1 binding fluorescence, higher = more signal.
The target is the same in assay [15]. The assay is described as follows: calcium-bound CALM1 binders on microarrays, profiling panel, artefact control for SMM control-protein annotation, biochemical, small-molecule microarray, Cy5-labelled CALM1, plus calcium (AID 1112).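 Further: score merges spot fluorescence with signal to noise from triplicate slides.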 The settings on record: Cy5-CALM1 binding fluorescence, higher = more signal.
The nature of assay [16]: small-molecule microarray binders of probe aWnt5a, primary screen, biochemical, biotinylated probe, 635/667 nm fluorescence (AID 1113).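 Further: score merges 667 nm fluorescence intensity with signal-to-noise per printed feature.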 Particulars: higher = more signal.
A short description of assay [17]: small-molecule microarray binders of probe aShh, primary screen, biochemical, biotinylated probe, 635/667 nm fluorescence (AID 1114).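 Further: probe is biotin-labelled aShh protein from a stem cell growth factor screen; measures binding of labelled protein to compounds printed on the slide; score merges feature fluorescence at 667 nm with signal-to-noise.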 Particulars: higher = more signal.
Assay [18] can be described thus: small-molecule microarray binders of probe aNog, primary screen, biochemical, biotinylated probe, 635/667 nm fluorescence (AID 1115).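 Further: probe is biotinylated aNog protein used at 0.15 µg/mL for 1 h at 4 C; z-score combines 667 nm fluorescence of each spot with its signal to noise.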 Particulars: higher = more signal.
In assay [19] the target is Torsin-1A-interacting protein 1 (Homo sapiens) (UniProt Q5JTV8). As to the kind of experiment: LAP1 binders from COS7 cell lysate, primary screen, small-molecule microarray, 635/667 nm fluorescence (AID 1116). Particulars: COS7-hLAP1 lysate binding, 635 nm fluorescence, higher = more signal.
For assay [20], the target named is Alpha-bungarotoxin (Bungarus multicinctus) (UniProt P60615). As to the kind of experiment: alpha-bungarotoxin binders on microarray, profiling panel, artefact control for SMM control protein annotation, biochemical, small-molecule microarray, Alexa647 label, 635/667 nm fluorescence (AID 1117). Particulars: alpha-BTX-A647 binding fluorescence, higher = more signal.

Molecules are shown by their SMILES. Activity calls are given as the source filed them.

Chain of Epidermal growth factor receptor (Homo sapiens) (P00533 whole entry, looked up): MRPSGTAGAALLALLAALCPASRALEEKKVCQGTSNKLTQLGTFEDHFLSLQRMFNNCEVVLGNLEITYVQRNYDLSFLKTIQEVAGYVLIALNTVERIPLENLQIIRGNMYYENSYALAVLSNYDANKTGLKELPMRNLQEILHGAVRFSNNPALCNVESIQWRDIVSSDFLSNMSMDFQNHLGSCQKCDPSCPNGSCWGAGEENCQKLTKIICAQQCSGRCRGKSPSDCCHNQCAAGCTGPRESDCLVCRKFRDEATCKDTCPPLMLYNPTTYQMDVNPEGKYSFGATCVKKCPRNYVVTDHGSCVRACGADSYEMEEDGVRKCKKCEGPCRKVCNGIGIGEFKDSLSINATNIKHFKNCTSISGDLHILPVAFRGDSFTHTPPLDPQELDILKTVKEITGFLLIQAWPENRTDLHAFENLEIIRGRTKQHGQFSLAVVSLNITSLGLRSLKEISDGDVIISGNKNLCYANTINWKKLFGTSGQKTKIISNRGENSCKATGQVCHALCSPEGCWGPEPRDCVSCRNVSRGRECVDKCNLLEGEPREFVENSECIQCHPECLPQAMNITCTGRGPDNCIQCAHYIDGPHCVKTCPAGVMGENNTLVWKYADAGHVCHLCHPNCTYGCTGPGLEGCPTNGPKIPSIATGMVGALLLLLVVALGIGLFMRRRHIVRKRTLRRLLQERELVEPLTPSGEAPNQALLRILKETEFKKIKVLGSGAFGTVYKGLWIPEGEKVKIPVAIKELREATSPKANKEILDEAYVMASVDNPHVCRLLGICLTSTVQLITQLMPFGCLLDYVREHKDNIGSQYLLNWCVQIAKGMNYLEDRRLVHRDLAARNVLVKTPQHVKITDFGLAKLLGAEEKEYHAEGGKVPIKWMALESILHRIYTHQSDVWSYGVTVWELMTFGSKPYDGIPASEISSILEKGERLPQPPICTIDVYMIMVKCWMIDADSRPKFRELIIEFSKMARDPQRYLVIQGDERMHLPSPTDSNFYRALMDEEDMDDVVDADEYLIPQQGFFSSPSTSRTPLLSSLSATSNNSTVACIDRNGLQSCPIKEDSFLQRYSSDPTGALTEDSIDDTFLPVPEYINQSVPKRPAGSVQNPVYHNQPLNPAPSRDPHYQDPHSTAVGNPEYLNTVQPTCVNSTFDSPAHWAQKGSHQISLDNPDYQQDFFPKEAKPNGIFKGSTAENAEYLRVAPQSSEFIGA
Chain of Fibroblast growth factor 10 (Homo sapiens) (O15520 whole entry, looked up): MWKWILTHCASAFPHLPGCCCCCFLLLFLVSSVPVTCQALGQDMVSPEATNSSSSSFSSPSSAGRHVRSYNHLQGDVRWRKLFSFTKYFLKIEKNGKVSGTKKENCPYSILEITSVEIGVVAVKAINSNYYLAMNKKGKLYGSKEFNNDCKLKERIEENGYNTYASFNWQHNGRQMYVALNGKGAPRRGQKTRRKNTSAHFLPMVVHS
Chain of Torsin-1A-interacting protein 1 (Homo sapiens) (Q5JTV8 whole entry, looked up): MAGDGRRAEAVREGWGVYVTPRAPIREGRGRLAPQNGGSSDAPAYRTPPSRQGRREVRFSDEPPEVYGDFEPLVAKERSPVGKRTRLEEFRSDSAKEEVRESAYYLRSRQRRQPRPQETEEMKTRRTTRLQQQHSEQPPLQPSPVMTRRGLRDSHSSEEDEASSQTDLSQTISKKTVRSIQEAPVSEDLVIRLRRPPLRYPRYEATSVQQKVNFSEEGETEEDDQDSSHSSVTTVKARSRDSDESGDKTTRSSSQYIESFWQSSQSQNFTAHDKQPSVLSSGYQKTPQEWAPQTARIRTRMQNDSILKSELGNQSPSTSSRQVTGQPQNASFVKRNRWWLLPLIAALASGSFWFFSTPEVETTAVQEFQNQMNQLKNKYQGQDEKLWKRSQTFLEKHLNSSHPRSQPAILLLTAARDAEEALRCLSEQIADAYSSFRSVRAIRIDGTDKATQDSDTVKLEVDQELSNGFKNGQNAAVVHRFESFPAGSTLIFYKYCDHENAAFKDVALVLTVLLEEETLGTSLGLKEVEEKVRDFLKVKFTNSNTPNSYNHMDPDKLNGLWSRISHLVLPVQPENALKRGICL
Chain of Alpha-bungarotoxin (Bungarus multicinctus) (P60615 whole entry, looked up): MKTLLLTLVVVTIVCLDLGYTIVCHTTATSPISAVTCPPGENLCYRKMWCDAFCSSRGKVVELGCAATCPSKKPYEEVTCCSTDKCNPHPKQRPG
Chain of Follistatin-related protein 3 (Homo sapiens) (O95633 whole entry, looked up): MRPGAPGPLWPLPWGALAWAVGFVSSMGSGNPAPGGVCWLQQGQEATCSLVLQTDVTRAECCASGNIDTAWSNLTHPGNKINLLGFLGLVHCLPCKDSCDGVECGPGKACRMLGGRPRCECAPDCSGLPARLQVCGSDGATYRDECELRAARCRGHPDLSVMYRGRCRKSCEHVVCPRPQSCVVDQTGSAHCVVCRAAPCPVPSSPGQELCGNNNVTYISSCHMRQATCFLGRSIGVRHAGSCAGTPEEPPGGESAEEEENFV
Chain of Left-right determination factor 2 (Homo sapiens) (O00292 whole entry, looked up): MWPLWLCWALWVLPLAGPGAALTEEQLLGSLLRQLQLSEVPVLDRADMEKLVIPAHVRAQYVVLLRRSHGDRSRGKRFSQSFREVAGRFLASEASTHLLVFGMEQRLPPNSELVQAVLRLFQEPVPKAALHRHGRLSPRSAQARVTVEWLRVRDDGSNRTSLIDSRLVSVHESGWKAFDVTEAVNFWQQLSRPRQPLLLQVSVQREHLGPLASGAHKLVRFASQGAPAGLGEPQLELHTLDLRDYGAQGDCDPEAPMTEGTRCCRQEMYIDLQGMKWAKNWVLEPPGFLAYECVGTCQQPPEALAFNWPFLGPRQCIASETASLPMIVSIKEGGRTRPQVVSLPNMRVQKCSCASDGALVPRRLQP
Chain of Dickkopf-related protein 1 (Homo sapiens) (O94907 whole entry, looked up): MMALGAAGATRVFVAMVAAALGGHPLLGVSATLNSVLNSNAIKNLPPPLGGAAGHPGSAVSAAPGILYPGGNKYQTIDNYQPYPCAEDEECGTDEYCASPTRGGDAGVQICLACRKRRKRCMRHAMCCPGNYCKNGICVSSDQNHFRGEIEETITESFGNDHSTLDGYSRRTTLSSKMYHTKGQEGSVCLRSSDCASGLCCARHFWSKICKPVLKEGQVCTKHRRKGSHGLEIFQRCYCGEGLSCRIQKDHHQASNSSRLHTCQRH

Regarding `COC(=O)C1=C(C)N(Cc2ccccc2)C2=C3C(=O)OCC[C@@H]3[C@@](O)(C(=O)OC)C(=O)N2[C@@H]1c1ccccc1`, the composite z-score in assay [1] was 0.126; in assay [2], -0.117; in [3], -0.538; in assay [5], 0.325; in [6], 0.51; in assay [7], 0.526. Moreover, the composite z-score in assay [8] is 0.495; in [9] it was 0.563; in assay [10] it was 0.312; in [11], -0.0816; in [13] it was 0.528; in [14] it was -0.0583. Also, the composite z-score is -0.689 in assay [15]; -0.13 in assay [16]; 0.0278 in [17]; -0.189 in assay [18]; -0.207 in assay [19]; 0.415 in assay [20]. The z-score is -0.403 (inactive) in [4] and 0.935 in [12].

Take `COC(OC)[C@@H](C)[C@H](OC)[C@@H](C)[C@H](OC)c1ccccc1`: the composite z-score in assay [1] is -0.15; in assay [2], -0.185; in assay [3], -0.449; in assay [5] it was 0.0549; in assay [6], -0.485; in assay [7], 0.231. The composite z-score in assay [8] was 0.327; in [9] it was 0.392; in [10], 0.499; in assay [11], -0.567; in assay [13], 0.4; in [14], -1.15. The composite z-score was -0.647 in [15]; -0.225 in [16]; -0.273 in assay [17]; 0.108 in [18]; 0.0678 in assay [19]; -0.0469 in [20]. Also, the z-score in assay [4] is -1.31 (inactive); in assay [12], 0.928.

Take `CCOC(=O)[C@H](Cc1ccccc1)NC(=O)CCC1CC(OC(=O)NCc2ccc3c(c2)OCO3)CC2(CCCC(COC(=O)NCCOc3ccccc3)O2)O1` (stereo not given in full): the composite z-score in assay [1] is 0.653; in assay [2], -0.388; in assay [3] it was -0.704; in [5] it was 0.881; in [6] it was 1.1; in assay [7] it was 0.628. Besides, the composite z-score was 1.31 in assay [8]; 1.16 in assay [9]; -0.0859 in [10]; 1.24 in assay [11]; 0.753 in assay [13]; 0.505 in [14]. The composite z-score in assay [15] was -0.166; in assay [16], -0.15; in assay [17] it was -0.223; in assay [18] it was -0.0047; in [19] it was 0.301; in assay [20] it was 0.495. The z-score in assay [4] was -1.13 (inactive); in assay [12] it was -0.682.

With `CCN1C(=O)[C@H]2[C@H]3[C@H](O)[C@H](O)CC(=NOCC=C(C)CCC=C(C)C)[C@@H]3CC[C@H]2C1=O`, the composite z-score was 0.882 in assay [1]; -0.214 in assay [2]; -0.717 in assay [3]; 1.21 in [5]; 0.938 in assay [6]; 1.53 in assay [7]. Moreover, the composite z-score in assay [8] is 0.972; in assay [9], 1.16; in [10], 1.18; in assay [11], 0.57; in assay [13], 1.29; in [14] it was -1.09. Further, the composite z-score in assay [15] was -0.347; in [16] it was -0.087; in assay [17], -0.282; in assay [18], -0.158; in [19] it was 0.0411; in assay [20], 0.791. The z-score is 0.486 (inactive) in assay [4] and -0.44 in assay [12].

For `CCOC(=O)[C@H](CC(C)C)NC(=O)CCC1CC(OC(=O)NCCc2ccc(F)cc2)CC2(CCCC(COC(=O)NCc3cccc4ccccc34)O2)O1` (stereo not given in full), the composite z-score is 0.66 in assay [1]; -0.0464 in assay [2]; -0.224 in [3]; 0.176 in assay [5]; 0.121 in assay [6]; 0.55 in assay [7]. For the same molecule, the composite z-score in assay [8] is 0.135; in [9], 0.678; in assay [10], -0.583; in assay [11], 0.548; in [13], 0.824; in assay [14] it was 0.239. In addition, the composite z-score in [15] was -0.364; in [16], -0.156; in assay [17] it was -0.237; in [18], -0.497; in assay [19], 0.219; in assay [20] it was 0.0466. Moreover, the z-score in assay [4] was -1.61 (inactive); in [12], -0.893.

For the molecule `C=CC[C@@H]1C=CC(ON=C(C)C)[C@@H](CO)O1` (stereo not given in full), the composite z-score in assay [1] is 0.24; in assay [2], -0.011; in assay [3], -0.127; in assay [5] it was -0.766; in [6], -0.689; in [7], 0.0691. The composite z-score is -0.899 in [8]; -0.307 in assay [9]; 1.14 in [10]; -1.17 in [11]; 0.0335 in [13]; -0.253 in assay [14]. In addition, the composite z-score in [15] was 0.0283; in [16], -0.0701; in [17] it was -0.2; in [18], -0.303; in assay [19], -0.275; in [20] it was -0.139. Further, the z-score in assay [4] was 0.304 (inactive); in assay [12], 0.931.

As to `CC(C)CON=C1C[C@@H](O)[C@@H](O)[C@@H]2[C@@H]3C(=O)N([C@@H](C)c4ccccc4)C(=O)[C@@H]3CC[C@@H]12`, the composite z-score in assay [1] was -0.201; in assay [2], 0.083; in assay [3] it was 0.767; in assay [5], 0.266; in assay [6] it was -0.0708; in assay [7], 0.191. Besides, the composite z-score was -0.279 in assay [8]; -0.24 in assay [9]; 0.467 in assay [10]; -0.0319 in assay [11]; 0.236 in assay [13]; -0.231 in assay [14]. In addition, the composite z-score was -0.282 in [15]; -0.124 in assay [16]; -0.289 in assay [17]; -0.222 in assay [18]; 0.179 in [19]; 0.0887 in assay [20]. Besides, the z-score in [4] is 0.226 (inactive); in assay [12] it was -0.265.

With `CC(C)=NOC[C@@H](O)[C@H]1O[C@@H]2OC(C)(C)O[C@@H]2[C@H]1O`, the composite z-score in assay [1] was 0.231; in assay [2], -0.0464; in assay [3], -0.364; in [5], 0.392; in [6], 0.892; in assay [7], 0.487. Further, the composite z-score in assay [8] stood at 0.434; in assay [9], 0.58; in [10], 0.5; in [11], 0.855; in assay [13], 0.989; in assay [14] it was 0.0985. Moreover, the composite z-score is -0.29 in [15]; 0.163 in [16]; 0.0952 in assay [17]; -0.191 in assay [18]; 0.243 in [19]; 0.154 in assay [20]. Further, the z-score in [4] was 0.211 (inactive); in assay [12], 0.674.
